Drawing on PubChem BioAssay (NCI), this text covers growth for 40 molecules.

“And” between values parts separate entries of the source, which are not always exact repeats. Equal values may be shown once. About 83,000 compounds went through this panel and 20% of them were active in at least one assay; those are over-represented in the sample as a whole.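 Interpretation: 100, growth as untreated; towards 0, rising growth inhibition; 0, no net growth; 0 to -100, cell death. Compounds scoring below 10 were considered active.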 The source made the active and inactive calls.

The assay deals with U251 CNS. Briefly: NCI-60 one-dose screen, 48 h (100 = growth as untreated, 0 = no growth, -100 = all killed). Particulars: 10 µM. Here is the method: Growth inhibition of the U251 human tumor cell line is measured as a screen for anti-cancer activity. Cells are grown in 96 well plates and exposed to the test compound for 48 hours. Compounds are tested at a single concentration, which is 10^-5 M for most compounds. The reported endpoint is percent growth (GI% or GIPRCNT), where numbers from 0 - 100% represent growth inhibition, and numbers from -100% - 0 represent cell death. For example, a value of 40 represents 60% growth inhibition. A value of 0 means no net growth occurred over the course of the experiment. A value of -40 indicates 40% of cells at the beginning of the experiment died by the end of the experiment. A value of -100 means all cells are dead at the end of the experiment.
NCI-60 Human Tumor Cell Lines Screen was performed using the standard one-dose NCI protocol, which is described in more detail at https://dtp.cancer.gov/discovery_development/nci-60/default.htm.
Compounds with GIPRCNT values below 10 were considered active. Activity score was based on GIPRCNT using the following formula: […]
Score is 0 for GIPRCNT values of 100 or above, 50 for GIPRCNT values of 0, and 100 for GIPRCNT values of -100.
On to `COc1cc(C)c(-c2ccc(OC)c(=O)cc2C)c(OC)c1OC`, for which the growth was 11.9% (inactive) and 104% (inactive).

Turning to `COc1cccc2c1cc([N+](=O)[O-])c1c(C(=O)O)cc3c(c12)OCO3`, the growth is 103% (inactive).

`COc1cc2c(O[C@@H]3OC[C@H](OC(C)=O)[C@H](OC(C)=O)[C@H]3O)c3c(c(-c4ccc5c(c4)OCO5)c2cc1OC)C(=O)OC3`: the growth was 28.5% (inactive).

With `CC(C)=CCc1c2c(c(O)c3c1O[C@]14C(=C[C@@H]5C[C@H]1C(C)(C)O[C@@]4(C/C=C(/C)C(=O)O)C5=O)C3=O)C=CC(C)(C)O2`, the growth was -87.7% (active).

On to `CC1=C(CCC=NNC(N)=O)C2=C(C)C3(CC3)[C@@](C)(O)C(=O)C2=C1`, for which the growth was 4.6% (active).

As to `CC1=C(CN(O)C(N)=O)C2=C(C)C3(CC3)[C@@](C)(O)C(=O)C2=C1`, the growth is 4.97% (active).

As for `CC(C)(O)/C=C/C(=O)[C@](C)(O)[C@H]1[C@H](O)C[C@@]2(C)[C@H]3CC=C4[C@@H](C[C@H](O)C(=O)C4(C)C)[C@]3(C)C(=O)C[C@]12C`, the growth is 0.229% (active).

In the case of `CC(=O)O[C@@H]1C[C@H]2O[C@@H]3C=C(C)CC[C@]3(C)[C@]1(C)[C@]21CO1`, the growth was 5.85% (active).

In the case of `N#Cc1c(-n2c(Br)c(Br)c3cc(Br)ccc32)[nH]c2c(Br)cc(Br)cc12`, the growth was 2.86% (active).

As for `CC1=C[C@H]2O[C@@H]3C[C@@H](O)[C@](C)([C@@]2(C)CC1)[C@@]31CO1`, the growth is 15.4% (inactive).

`C/C=C/CC(C)C(O)[C@H](NC(=O)[C@@H]1CCCN1C(=O)C(C)(C)NC(=O)CCCCCCCCC)C(=O)N[C@@](C)(CC)C(=O)N[C@@H](CCC(N)=O)C(=O)N[C@H](CCC(N)=O)C(=O)NC(C)(C)C(=O)N[C@@](C)(CC)C(=O)N[C@@H](CCC(N)=O)C(=O)N[C@H](CC(C)C)C(=O)N[C@H](CO)CC(C)C` (stereo not given in full): the growth is 107% (inactive) and -75.1% (active).

As to `COC1[C@@H]2C[C@H]3C(C)(C)O[C@@](C/C=C(/C)C(=O)O)(C2=O)[C@]32Oc3c(CC=C(C)C)c4c(c(O)c3C(=O)[C@H]12)C=CC(C)(C)O4` (stereo not given in full), the growth was -91.1% (active).

`C/C=C/CC(C)C(O)[C@H](NC(=O)[C@@H]1CCCN1C(=O)C(C)(C)NC(=O)CCCCCCCCC)C(=O)N[C@@](C)(CC)C(=O)N[C@@H](CCC(N)=O)C(=O)N[C@H](CCC(N)=O)C(=O)NC(C)(C)C(=O)NC(C)(C)C(=O)N[C@@H](CCC(N)=O)C(=O)N[C@H](CC(C)C)C(=O)N[C@H](CO)CC(C)C` (stereo not given in full): the growth was -89.3% (active) and 13.7% (inactive).

Take `COc1cc2c(cc1OC)[C@@H]1N(CC2)C(=O)c2ccccc2[C@@]1(C)C(=O)O`: the growth is 106% (inactive).

In the case of `C/C=C\C(=O)O[C@@H]1CC2O[C@@H]3C=C(C)C(=O)C[C@]3(C)[C@]1(C)[C@]21CO1`, the growth is -11% (active).

Regarding `CC1=C2C(=C[C@@](C)(COC(=O)c3ccc(S(=O)(=O)F)cc3)[C@@H]2OC(=O)c2ccc(S(=O)(=O)F)cc2)C(=O)[C@](C)(O)C12CC2`, the growth was -21.5% (active).

As to `C[C@@H]1CCC/C=C/[C@H]2C[C@@H](O)C[C@@H]2[C@@H](O)/C=C/C(=O)O1`, the growth is 17.6% (inactive).

Turning to `CC1=C[C@H]2O[C@@H]3C[C@H]4OC(=O)/C=C\C=C\[C@H]([C@@H](C)O)OCC[C@@H](C)[C@H](O)C(=O)OC[C@@]2(CC1)[C@]4(C)[C@]31CO1`, the growth is -20.4% (active).

On to `CN(CCF)/N=N/c1nc[nH]c1C(N)=O`, for which the growth is 90.9% (inactive).

In the case of `NC1CCc2cc(O)c(O)cc2C1` (stereo not given), the growth was 79.6% (inactive).

As to `C/C=C/CC(C)C(O)[C@H](NC(=O)[C@@H]1CCCN1C(=O)C(C)(C)NC(=O)CCCCCCCCC)C(=O)NC(C)(C)C(=O)N[C@@H](CCC(N)=O)C(=O)N[C@H](CCC(N)=O)C(=O)NC(C)(C)C(=O)NC(C)(C)C(=O)N[C@@H](CCC(N)=O)C(=O)N[C@H](CC(C)C)C(=O)N[C@H](CO)CC(C)C` (stereo not given in full), the growth is 0.668% (active) and -89.7% (active).

Consider `CC1=C(CN(O)C(N)=O)C2=C(C)C3(CC3)[C@](C)(O)C(=O)C2=C1`, for which the growth is 23.8% (inactive).

Regarding `COc1cc(OC)c(S(=O)(=O)N(CCCl)CCCl)cc1C(=O)/C=C/c1ccc(Cl)cc1`, the growth is 55.1% (inactive).

For `C/C=C/CC(C)C(O)[C@H](NC(=O)[C@@H]1CCCN1C(=O)C(C)(C)NC(=O)CCCCCCC)C(=O)N[C@@](C)(CC)C(=O)N[C@@H](CCC(N)=O)C(=O)N[C@H](CCC(N)=O)C(=O)NC(C)(C)C(=O)NC(C)(C)C(=O)N[C@@H](CCC(N)=O)C(=O)N[C@H](CC(C)C)C(=O)N[C@H](CO)CC(C)C` (stereo not given in full), the growth was 101% (inactive) and -17.8% (active).

In the case of `CC1=C2C(=C[C@@](C)(COS(C)(=O)=O)[C@@H]2O)C(=O)[C@](C)(O)C12CC2`, the growth is 7.54% (active).

As to `C[C@@H]1C[C@H]2C(=O)O[C@@H](C)C(NC(=O)[C@H](Cc3cc(F)cc(F)c3)NC(=O)Nc3ccc(OS(=O)(=O)F)cc3)C(=O)N3CCC[C@H]3C(=O)N3CCO[C@H](C)[C@H]3C(=O)N[C@@H](CO)C(=O)N2C1` (stereo not given in full), the growth is 29.6% (inactive).

Take `CC1=C2C(=C[C@@](C)(C=O)[C@@H]2O)C(=O)[C@](C)(O)C12CC2`: the growth was 4.74% (active).

For `Cc1ccc(CNc2nc3ccc(OC/C(=C/F)CN)cc3o2)cn1`, the growth is 110% (inactive).

In the case of `CC1=C2C(=O)[C@](C)(CO)C=C2C(=O)[C@](C)(O)C12CC2`, the growth is 8.4% (active).

On to `CN1C(=O)[C@]23SSC1(C)C(=O)N2[C@H]1Nc2ccccc2C1([C@@]12c4ccccc4N[C@@H]1N1C(=O)C4(C)SS[C@]1(C(=O)N4C)[C@H]2O)[C@@H]3O` (stereo not given in full), for which the growth was -97.5% (active).

`COc1cc2c(O[C@@H]3OC[C@H](O)[C@H](O)[C@H]3O)c3c(c(-c4ccc5c(c4)OCO5)c2cc1OC)C(=O)OC3`: the growth was 54.8% (inactive).

For the molecule `CCC(C)[C@H]1C(=O)O[C@H](C(C)C)C(=O)N(C)[C@@H](C(C)C)C(=O)O[C@H](C(C)C)C(=O)N(C)[C@@H](C(C)C)C(=O)O[C@H](C(C)C)C(=O)N1C` (stereo not given in full), the growth is 13.5% (inactive).

Take `CC1=C[C@H]2O[C@@H]3C[C@H]4OC(=O)/C=C\C=C\[C@H]([C@@H](C)O)OCC/C(C)=C/C(=O)OC[C@@]2(CC1)[C@]4(C)[C@]31CO1`: the growth is -17.3% (active).

In the case of `C=C1[C@@H](C)C2[C@H](Cc3ccccc3)NC(=O)[C@]23[C@H](OC(C)=O)/C=C/[C@@](C)(O)C(=O)[C@@H](C)C/C=C/[C@H]3[C@@H]1O` (stereo not given in full), the growth is 29.1% (inactive).

Consider `CCCCCCCCCC(=O)N[C@@](C)(CC)C(=O)N1CCC[C@H]1C(=O)N[C@@H](CC(C)C)C(=O)N[C@@](C)(CC)C(=O)N[C@@H](CCC(N)=O)C(=O)N[C@H](CCC(N)=O)C(=O)NC(C)(C)C(=O)NC(C)(C)C(=O)N[C@@H](CCC(N)=O)C(=O)N[C@H](CC(C)C)C(=O)N[C@H](CO)CC(C)C`, for which the growth was -75.9% (active) and -77.1% (active).

Take `CC1=C2C(=C[C@@](C)(COC(=O)c3ccc(S(=O)(=O)F)cc3)[C@@H]2O)C(=O)[C@](C)(O)C12CC2`: the growth is 1.04% (active).

As to `O=C(CCCc1ccc(N(CCCl)CCCl)cc1)OCc1ccccc1`, the growth is 89.2% (inactive).

For `COC(=O)[C@H]1[C@@H](O)[C@@]2(O)c3c(OC)cc(OC)cc3O[C@@]2(c2ccc(OC)cc2)[C@@H]1c1ccccc1`, the growth is -5.73% (active).

In the case of `CC(=O)O[C@@H]1[C@@H]2O[C@H]2[C@@](C)(O)C(=O)[C@@H](C)C/C=C/[C@H]2[C@@H]3O[C@]3(C)[C@@H](C)C3[C@H](Cc4ccccc4)NC(=O)[C@@]312` (stereo not given in full), the growth is 43.1% (inactive).

On to `N#Cc1nc(-c2ccccc2)oc1N1CCC(S(=O)(=O)F)CC1`, for which the growth is 98.6% (inactive).
